Reference: PubChem BioAssay
“And” between values parts separate entries of the source, which are not always exact repeats. Equal entries are not always repeated. Records with an inconclusive call do not appear. The source made the active and inactive calls.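 Rule for the calls, unless noted: active = normalized viability below 100% at a tested concentration; inactive = the rest.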

What was measured:
[1] = ovarian cancer cell viability with rucaparib, profiling panel, oncology-focused library, rucaparib conditional (AID 1508598); details: patient-derived ovarian cancer cells, CellTiter-Glo viability, 144 h, stronger effect = lower value
[2] = growth inhibition of DIPG glioma cells, dose response, cell-based, SU-DIPG-XVII, MIPE5.0, CellTiter-Glo, qHTS (AID 1347060; cut-off not given, nearly all actives have AC50 up to about 26 µM;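 for AC50: cells exposed to compound for 48 hours before viability readout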); details: SU-DIPG-XVII viability, CellTiter-Glo ATP luminescence
[3] = growth inhibition of DIPG glioma cells, dose response, cell-based, SU-DIPG-XIII, MIPE4.0, CellTiter-Glo, qHTS (AID 1347061; cut-off not given, nearly all actives have AC50 up to about 37 µM;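 note: cells exposed to compound for 48 hours before readout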); details: SU-DIPG-XIII viability, CellTiter-Glo ATP luminescence
[4] = growth inhibition of DIPG glioma cells, dose response, cell-based, JHH-DIPG-1, MIPE4.0, CellTiter-Glo, qHTS (AID 1347062; cut-off not given, nearly all actives have AC50 up to about 27 µM;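 for AC50: cells exposed to compound for two days before readout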); details: JHH-DIPG-1 viability, CellTiter-Glo ATP luminescence
[5] = growth inhibition of DIPG glioma cells, dose response, cell-based, SU-DIPG-IV, MIPE4.0, CellTiter-Glo, qHTS (AID 1347063; cut-off not given, nearly all actives have AC50 up to about 30 µM;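 note: compound exposure lasted 48 hours before the viability readout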); details: SU-DIPG-IV viability, CellTiter-Glo ATP luminescence
[6] = growth inhibition of DIPG glioma cells, dose response, cell-based, SU-DIPG-XIII, MIPE5.0, CellTiter-Glo, qHTS (AID 1347064; cut-off not given, nearly all actives have AC50 up to about 23 µM;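 for AC50: cells exposed to compound for 48 hours before the viability read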); details: SU-DIPG-XIII viability, CellTiter-Glo ATP luminescence
[7] = viability loss in pontine glioma line – cell-based, SU-DIPG-XXV, MIPE5.0, CellTiter-Glo, qHTS, dose response (AID 1347065; cut-off not given, nearly all actives have AC50 up to about 26 µM;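 note: cells exposed to compound for 48 hours before ATP readout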); details: CellTiter-Glo ATP luminescence
[8] = JHH-DIPG-1 glioma cell viability, MIPE5.0 library, CellTiter-Glo luminescence, qHTS (AID 1347067; cut-off not given, nearly all actives have AC50 up to about 26 µM;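 note: cells exposed to compound for 48 hours before readout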); details: JHH-DIPG-1 glioma viability, CellTiter-Glo ATP luminescence
[9] = modifiers of HSF1 nuclear foci, imaging, Selleck Cancer Library (AID 1347162; in the data active = plate-normalised HSF1 focus index below about 0.46); details: human cells, at 10 µM; SSMD: measured here: HSF1 foci SSMD mean; cell count: measured here: cell number; plate-normalised HSF1 focus index: stronger effect = lower value
[10] = SU-DIPG-VI glioma cell viability, MIPE4.0 library, CellTiter-Glo luminescence, qHTS (AID 1347066; cut-off not given, nearly all actives have AC50 up to about 30 µM;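 note: cells exposed to compound for 48 hours before readout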); details: CellTiter-Glo ATP luminescence
[11] = SU-DIPG-XXV glioma cell viability, MIPE5.0 library, qHTS (AID 1347068; cut-off not given, nearly all actives have IC50 up to about 30 µM;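 for IC50: cells exposed to compound for 48 hours before viability readout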)
[12] = sensitizers of A549 cells to miR-34 induction, primary screen, imaging, A549 dox-inducible miR-34, nuclei and caspase counts (AID 1347080;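 active = compounds whose cell count with miR-34 switched on is under 0.7 times the count with it off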); details: A549 miR-34 inducible, Hoechst nuclei count, 48 h
[13] = survival rescue of mitochondrial mutant cells in low glucose, primary screen, MELAS cybrids, Rieske KO mouse fibroblasts, CellTiter-Glo (AID 1508586;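 active = mean z-score across replicates of 1.96 or higher in either the MELAS or the Rieske mutant cell line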;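 note: z relative to plate mean and SD of compound and empty wells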)
[14] = at 0.0781 µM, OCI-C5x cells, without rucaparib
[15] = at 0.0781 µM, OCI-P5x cells, with rucaparib 20 µM, 100% = cells with rucaparib alone
[16] = at 0.0781 µM, OCI-P5x cells, without rucaparib
[17] = at 0.313 µM, OCI-C5x cells, with rucaparib 10 µM, 100% = cells with rucaparib alone
[18] = at 0.313 µM, OCI-C5x cells, without rucaparib
[19] = at 0.313 µM, OCI-P5x cells, with rucaparib 20 µM, 100% = cells with rucaparib alone
[20] = at 0.313 µM, OCI-P5x cells, without rucaparib
[21] = at 1.25 µM, OCI-C5x cells, with rucaparib 10 µM, 100% = cells with rucaparib alone
[22] = at 1.25 µM, OCI-C5x cells, without rucaparib
[23] = at 1.25 µM, OCI-P5x cells, with rucaparib 20 µM, 100% = cells with rucaparib alone
[24] = at 1.25 µM, OCI-P5x cells, without rucaparib
[25] = at 5 µM, OCI-C5x cells, with rucaparib 10 µM, 100% = cells with rucaparib alone
[26] = at 5 µM, OCI-C5x cells, without rucaparib
[27] = at 5 µM, OCI-P5x cells, with rucaparib 20 µM, 100% = cells with rucaparib alone
[28] = at 5 µM, OCI-P5x cells, without rucaparib
[29] = stronger effect = lower value, cell number ratio, induced over uninduced
[30] = measured here: relative caspase fold change +Dox/-Dox
[31] = measured here: total cells with miR-34 induction, stronger effect = lower value
[32] = measured here: total cells without miR-34 induction
[33] = MELAS cybrid survival, CellTiter-Glo 48 h, stronger effect = higher value
[34] = Rieske KO mouse fibroblast survival, CellTiter-Glo 72 h

CC(C)c1cc(-c2n[nH]c(=O)n2-c2ccc3c(ccn3C)c2)c(O)cc1O
active: viability [1, 14] 14.7% | viability [1, 15] 18.8% | viability [1, 16] 10.9% | viability [1, 17] 11.6% | viability [1, 18] 6.96% | viability [1, 19] 6.88% | viability [1, 20] 5.54% | viability [1, 21] 10% | viability [1, 22] 6.57% | viability [1, 23] 5.29% | viability [1, 24] 4.83% | viability [1, 25] 8.35% | viability [1, 26] 6.47% | viability [1, 27] 6.04% | viability [1, 28] 5.33%

O=C(/C=C/c1cccnc1)NCCCCC1CCN(C(=O)c2ccccc2)CC1
inactive: plate-normalised HSF1 focus index [9] 1.05
7280: cell count [9]
1.27: SSMD [9]
active: AC50 [2] 0.0118 µM | AC50 [3] 0.0166 µM | AC50 [4] 0.00418 µM | AC50 [5] 0.0209 µM | AC50 [6] 0.00186 µM | AC50 [7] 0.00468 µM | AC50 [8] 0.00417 µM

COc1ccccc1N1CCN(CCN(C(=O)C2CCCCC2)c2ccccn2)CC1
8900 and 8750: cell count [12, 31]
inactive: outcome [2] | outcome [3] | outcome [4] | outcome [5] | outcome [6] | outcome [10] | outcome [11] | fold change [12, 29] 0.953 and 0.872 | z-score [13, 33] -0.378
9340 and 10000: cell count [12, 32]
0.882 and 0.761: fold change [12, 30]
0.432: z-score [13, 34]

O=C1c2cccc(O)c2C(=O)c2c(O)cc(CO)cc21
8280: cell count [12, 32]
0.836: z-score [13, 34]
inactive: outcome [2] | outcome [3] | outcome [4] | outcome [5] | outcome [6] | outcome [7] | outcome [8] | outcome [11] | fold change [12, 29] 0.954 | z-score [13, 33] -0.27
7900: cell count [12, 31]
0.691: fold change [12, 30]

Cn1cc(CNCC2CCN(c3ncc(C(=O)NO)cn3)CC2)c2ccccc21
0.734: fold change [12, 30]
active: AC50 [2] 0.417 µM | AC50 [3] 2.64 µM | AC50 [4] 0.332 µM | AC50 [5] 0.418 µM | AC50 [6] 0.209 µM | AC50 [7] 0.132 µM | AC50 [8] 0.209 µM | viability ([1]; at 0.000305 µM, OCI-P5x cells, with rucaparib 20 µM, 100% = cells with rucaparib alone) 95.4% | viability ([1]; at 0.000305 µM, OCI-P5x cells, without rucaparib) 92.2% | viability ([1]; at 0.00122 µM, OCI-P5x cells, without rucaparib) 95.8% | viability ([1]; at 0.00488 µM, OCI-P5x cells, with rucaparib 20 µM, 100% = cells with rucaparib alone) 76.6% | viability ([1]; at 0.00488 µM, OCI-P5x cells, without rucaparib) 85.4% | viability ([1]; at 0.0195 µM, OCI-C5x cells, with rucaparib 10 µM, 100% = cells with rucaparib alone) 96.2% | viability ([1]; at 0.0195 µM, OCI-C5x cells, without rucaparib) 99.7% | viability ([1]; at 0.0195 µM, OCI-P5x cells, with rucaparib 20 µM, 100% = cells with rucaparib alone) 32.6% | viability ([1]; at 0.0195 µM, OCI-P5x cells, without rucaparib) 51.7% | viability ([1]; at 0.0781 µM, OCI-C5x cells, with rucaparib 10 µM, 100% = cells with rucaparib alone) 7.04% | viability [1, 14] 7.55% | viability [1, 15] 3.73% | viability [1, 16] 9.01% | viability [1, 17] 5.05% | viability [1, 18] 5.83% | viability [1, 19] 1.63% | viability [1, 20] 1.83% | viability [1, 21] 3.87% | viability [1, 22] 5.39% | viability [1, 23] 1.03% | viability [1, 24] 0.724% | viability [1, 25] 4.54% | viability [1, 26] 5.34% | viability [1, 27] 1.24% | viability [1, 28] 1.13%
inactive: fold change [12, 29] 0.846 | z-score [13, 33] -0.103 | viability ([1]; at 0.000305 µM, OCI-C5x cells, with rucaparib 10 µM, 100% = cells with rucaparib alone) 126% | viability ([1]; at 0.000305 µM, OCI-C5x cells, without rucaparib) 118% | viability ([1]; at 0.00122 µM, OCI-C5x cells, with rucaparib 10 µM, 100% = cells with rucaparib alone) 125% | viability ([1]; at 0.00122 µM, OCI-C5x cells, without rucaparib) 133% | viability ([1]; at 0.00122 µM, OCI-P5x cells, with rucaparib 20 µM, 100% = cells with rucaparib alone) 104% | viability ([1]; at 0.00488 µM, OCI-C5x cells, with rucaparib 10 µM, 100% = cells with rucaparib alone) 116% | viability ([1]; at 0.00488 µM, OCI-C5x cells, without rucaparib) 138%
984: cell count [12, 31]
-2.7: z-score [13, 34]
1160: cell count [12, 32]

Cc1nc(N)ncc1-c1nc(N2CCOCC2)c2sc(C(C)(C)O)cc2n1
active: AC50 [2] 1.66 µM | AC50 [3] 7.43 µM | AC50 [4] 1.32 µM | AC50 [5] 0.332 µM | AC50 [6] 3.32 µM | AC50 [7] 1.05 µM | IC50 [11] 4.68 µM

CS(=O)(=O)c1ccc(-c2cnc(N)c(C(=O)Nc3ccccc3)n2)cc1
4270: cell count [12, 32]
4300: cell count [12, 31]
0.758: z-score [13, 34]
0.481: fold change [12, 30]
inactive: outcome [2] | outcome [3] | outcome [4] | outcome [5] | outcome [6] | outcome [10] | outcome [8] | outcome [11] | fold change [12, 29] 1.01 | z-score [13, 33] -0.286

Cc1ccc(C(=O)Nc2cccc(C(F)(F)F)c2)cc1Nc1nc(-c2cccnc2)nc2c1cnn2C
4020: cell count [12, 31]
3950: cell count [12, 32]
2.14: z-score [13, 34]
active: AC50 [2] 16.6 µM | AC50 [4] 18.7 µM | AC50 [5] 16.6 µM | AC50 [6] 18.6 µM | AC50 [10] 23.5 µM | AC50 [8] 20.9 µM
1.01: fold change [12, 30]
-0.539: z-score [13, 33]
inactive: outcome [3] | outcome [11] | fold change [12, 29] 1.02

N[C@@]1(C(=O)O)CS(=O)(=O)[C@H]2[C@H](C(=O)O)[C@H]21
inactive: outcome [2] | outcome [3] | outcome [4] | outcome [5] | outcome [6] | outcome [10] | outcome [8] | outcome [11]
